Measured values from PubChem BioAssay (Tox21).
Where “and” joins values, the source holds several entries; their conditions need not be identical. Equal entries are not always repeated. Results filed as inconclusive are left out. More than one record can exist for a structure, and the calls need not agree. Calls of active or inactive are those of the source. Unless noted, the call rests on the fitted dose curve; in most records, active means well fitted curve in the direction sought with a large enough effect in the repeat runs; inconclusive means weak or mixed curves; inactive means no such curve, though single readings can be large; an effect the other way counts as inactive or inconclusive.

Columns and labels:
[1] = qHTS assay to identify small molecule antagonists of the progesterone receptor (PR) signaling pathway - cell viability counter screen (AID 1346798); further: series mostly up to about 92 µM; nearly all actives have a fitted effect of over 50% in size
Outline: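 Viability was determined by ATP-based luminescence (CellTiter-Glo) in PR-UAS-bla HEK293T cells cultured in 2% charcoal-stripped serum and incubated 16 hr with compounds under R5020 stimulation.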

[2] = qHTS assay to identify small molecule agonists of the progesterone receptor (PR) signaling pathway - cell viability counter screen (AID 1346799; calls by dose curve; further: nearly all actives have a fitted effect of over 45% in size)
Outline: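 Viability was scored by ATP luminescence (CellTiter-Glo, 30 min, room temperature) in the same wells used for the reporter readout, after 16 hr compound exposure of PR-UAS-bla HEK293T cells.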

[3] = qHTS assay to identify small molecule antagonists of the TGF-beta/Smad signaling pathway - cell viability counter screen (AID 1346824); further: nearly all actives have a fitted effect of over 50% in size
Outline: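 SBE-bla HEK 293T cells, incubated overnight, then compound plus 0.25 ng/mL TGF-beta1 (stock added) for 5 hr at 37 C. Viability was read in the same wells by CellTiter-Glo luminescence after 30 min at room temperature.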

[4] = qHTS assay to identify small molecule agonists of the TGF-beta/Smad signaling pathway - cell viability counter screen (AID 1346829); further: top concentration of the series differs between compounds; nearly all actives have a fitted effect of over 45% in size
Outline: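 Here the cytotoxicity of library compounds is measured in SBE-bla HEK 293T cells treated for 5 hr, using CellTiter-Glo added to wells already read for the beta-lactamase reporter.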

[5] = qHTS assay to identify small molecule agonists of the TGF-beta/Smad signaling pathway (AID 1346859; active means well fitted activation curve with a large enough effect in the signal ratio in the repeat runs, not every such curve was filed as active; the % refers to the signal ratio; further: series mostly up to about 77 µM)
Outline: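 Dual-wavelength fluorescence (460/530 nm emission) quantified beta-lactamase expression under the Smad binding element in HEK 293T cells following 5 hr compound treatment at 37 C.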

[6] = Human pregnane X receptor (PXR) small molecule agonists, qHTS cell viability counter screen (AID 1346977); further: nearly all actives have a fitted effect of over 50% in size; further: potency means the concentration at half of the fitted maximal effect
Outline: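 HepG2 cells stably carrying the PXR-Luc reporter are cultured with 5% charcoal-stripped FBS and treated with compounds for 24hr. CellTiter-Fluor is added at 23hr and fluorescence is read after 1hr.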

[7] = Caspase-3/7 induction in HepG2 cells by small molecules, qHTS assay (AID 1346978); further: nearly all actives have a fitted effect of over 15% in size
Outline: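 Wild-type HepG2 cells, 2,000/well, settled 5 hr at 37 C and 5% CO2, then compound-treated for 17 hr; caspase-3/7 activity read by luminescent Caspase-Glo 3/7 after 30 min at room temperature.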

[8] = Caspase-3/7 induction in CHO-K1 cells by small molecules, qHTS cell viability counter screen (AID 1346979); further: nearly all actives have a fitted effect of over 35% in size; further: potency means the concentration at half of the fitted maximal effect
Outline: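 Seeding: 1,500 CHO-K1 cells/well. Rest: 5hr, 37C. Treatment: compounds in DMSO, 16hr. Read: CellTiter-Fluor, 1hr, fluorescence.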

[9] = Caspase-3/7 induction in CHO-K1 cells by small molecules, qHTS assay (AID 1346980); further: nearly all actives have a fitted effect of over 15% in size
Outline: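 Wild-type CHO-K1 cells exposed to compounds for 17hr at 37 C, 5% CO2. Caspase-3/7 activity then measured by Caspase-Glo 3/7 luminescence after 30min at room temperature.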

[10] = target: Nuclear receptor subfamily 1 group I member 2 (Rattus norvegicus) (UniProt Q9R1A7); assay: Rat pregnane X receptor (rPXR) activation by small molecules, qHTS assay (AID 1346983); conditions: rPXR luciferase reporter cells, One-Glo luminescence, 24 h; stronger effect = higher value; further: nearly all actives have a fitted effect of over 20% in size
Chain of Nuclear receptor subfamily 1 group I member 2 (Rattus norvegicus) (Q9R1A7 whole entry, looked up): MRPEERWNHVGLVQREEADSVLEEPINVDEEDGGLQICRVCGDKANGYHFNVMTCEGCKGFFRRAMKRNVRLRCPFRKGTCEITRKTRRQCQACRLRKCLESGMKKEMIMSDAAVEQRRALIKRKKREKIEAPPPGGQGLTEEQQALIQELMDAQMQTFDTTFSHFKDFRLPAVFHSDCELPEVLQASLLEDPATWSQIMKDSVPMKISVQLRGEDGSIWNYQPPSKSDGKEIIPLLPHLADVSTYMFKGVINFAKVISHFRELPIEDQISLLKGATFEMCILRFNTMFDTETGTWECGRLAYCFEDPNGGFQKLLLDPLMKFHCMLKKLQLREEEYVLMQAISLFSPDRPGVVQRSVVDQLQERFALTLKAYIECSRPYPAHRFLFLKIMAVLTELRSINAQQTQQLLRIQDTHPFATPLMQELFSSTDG
Outline: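 Cell-based rPXR activation assay: rPXR cells, 2,000 per well, rested 5hr at 37 C, then exposed to compounds in DMSO for 24 hr at 37 C. Luciferase activity read by One-Glo luminescence after 30 min at room temperature.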

[11] = target: Nuclear receptor subfamily 1 group I member 2 (Homo sapiens) (UniProt O75469); assay: CYP3A4 induction through human pregnane X receptor (PXR) by small molecules, qHTS assay (AID 1346984); further: nearly all actives have a fitted effect of over 40% in size
Chain of Nuclear receptor subfamily 1 group I member 2 (Homo sapiens) (O75469 whole entry, looked up): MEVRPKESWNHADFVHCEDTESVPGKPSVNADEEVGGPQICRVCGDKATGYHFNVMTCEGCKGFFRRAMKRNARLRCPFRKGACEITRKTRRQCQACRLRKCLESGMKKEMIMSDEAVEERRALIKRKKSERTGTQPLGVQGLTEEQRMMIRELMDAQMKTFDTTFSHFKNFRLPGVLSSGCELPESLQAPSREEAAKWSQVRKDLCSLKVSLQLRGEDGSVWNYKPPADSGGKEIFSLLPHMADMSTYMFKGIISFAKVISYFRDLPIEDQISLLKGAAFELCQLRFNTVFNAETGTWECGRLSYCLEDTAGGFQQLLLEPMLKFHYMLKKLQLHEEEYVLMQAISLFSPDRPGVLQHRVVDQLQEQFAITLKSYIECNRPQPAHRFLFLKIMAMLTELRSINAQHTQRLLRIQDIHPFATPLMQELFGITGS
Outline: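 Readings come from a luciferase reporter: DPX-2 cells, which are HepG2 cotransfected with PXR and a CYP3A4-promoter construct, were exposed to test compounds for 24 h at 37C before One-Glo detection.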

[12] = target: Acetylcholinesterase (Homo sapiens) (UniProt P22303); assay: Acetylcholinesterase (AChE) small molecule antagonists: colormetric cell-based qHTS assay (AID 1347395; calls by dose curve; further: nearly all actives have a fitted effect of over 30% in size; further: potency means the concentration at half of the fitted maximal effect)
Chain of Acetylcholinesterase (Homo sapiens) (P22303 whole entry, looked up): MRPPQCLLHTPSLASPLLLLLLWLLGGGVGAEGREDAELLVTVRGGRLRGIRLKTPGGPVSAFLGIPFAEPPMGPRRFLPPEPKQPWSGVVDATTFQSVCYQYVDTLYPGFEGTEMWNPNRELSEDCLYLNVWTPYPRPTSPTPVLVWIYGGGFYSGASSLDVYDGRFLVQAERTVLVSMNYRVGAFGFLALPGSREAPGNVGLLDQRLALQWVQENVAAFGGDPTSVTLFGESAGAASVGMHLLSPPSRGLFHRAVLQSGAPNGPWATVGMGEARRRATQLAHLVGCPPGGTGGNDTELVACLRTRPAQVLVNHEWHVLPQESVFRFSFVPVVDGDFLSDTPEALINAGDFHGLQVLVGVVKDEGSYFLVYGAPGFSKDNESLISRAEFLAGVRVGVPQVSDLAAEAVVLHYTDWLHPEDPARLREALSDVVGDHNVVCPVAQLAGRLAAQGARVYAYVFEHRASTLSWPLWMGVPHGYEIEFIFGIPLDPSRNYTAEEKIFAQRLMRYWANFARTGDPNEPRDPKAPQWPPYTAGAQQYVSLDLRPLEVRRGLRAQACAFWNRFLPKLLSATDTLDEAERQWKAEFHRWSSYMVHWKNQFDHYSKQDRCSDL
Outline: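 Quantitative HTS in attached SH-SY5Y cells: 30 min compound exposure, then 90 min with acetylthiocholine and DTNB at 37 C; colour from thiocholine reports AChE activity.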

[13] = target: Acetylcholinesterase (Homo sapiens) (UniProt P22303); assay: Acetylcholinesterase (AChE) small molecule antagonists: fluorescence cell-based qHTS assay (AID 1347398; calls by dose curve; further: nearly all actives have a fitted effect of over 50% in size; further: potency means the concentration at half of the fitted maximal effect); conditions: Potency: AChE activity
Outline: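 Endogenous acetylcholinesterase of SH-SY5Y neuroblastoma cells is measured in situ. After overnight attachment and 30 min compound exposure, cells receive acetylthiocholine and Thiolite Green; fluorescence is read after 40 min at room temperature.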

[14] = target: Acetylcholinesterase (Homo sapiens) (UniProt P22303); assay: Acetylcholinesterase (AChE) small molecule antagonists: enzyme-based qHTS assay with human liver microsomes (AID 1347399; calls by dose curve; further: nearly all actives have a fitted effect of over 60% in size; further: potency means the concentration at half of the fitted maximal effect); conditions: Potency: qHTS inhibition
Outline: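 Recombinant human AChE (50 mU/mL in the enzyme mix) and human liver microsomes (0.25 mg/mL final) were preincubated with compound and NADPH (0.25 mg/mL final) for 30 min at 37 C. Acetylthiocholine/DTNB was then added; thiocholine was read colorimetrically after 10 min at room temperature.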

[15] = target: Cytochrome P450 2D6 (Homo sapiens) (UniProt P10635); assay: Cytochrome P450 Family 2 Subfamily D Member 6 (CYP2D6) small molecule antagonists: luciferase reporter qHTS assay (AID 1671196); further: nearly all actives have a fitted effect of over 50% in size; further: potency means the concentration at half of the fitted maximal effect
Chain of Cytochrome P450 2D6 (Homo sapiens) (P10635 whole entry, looked up): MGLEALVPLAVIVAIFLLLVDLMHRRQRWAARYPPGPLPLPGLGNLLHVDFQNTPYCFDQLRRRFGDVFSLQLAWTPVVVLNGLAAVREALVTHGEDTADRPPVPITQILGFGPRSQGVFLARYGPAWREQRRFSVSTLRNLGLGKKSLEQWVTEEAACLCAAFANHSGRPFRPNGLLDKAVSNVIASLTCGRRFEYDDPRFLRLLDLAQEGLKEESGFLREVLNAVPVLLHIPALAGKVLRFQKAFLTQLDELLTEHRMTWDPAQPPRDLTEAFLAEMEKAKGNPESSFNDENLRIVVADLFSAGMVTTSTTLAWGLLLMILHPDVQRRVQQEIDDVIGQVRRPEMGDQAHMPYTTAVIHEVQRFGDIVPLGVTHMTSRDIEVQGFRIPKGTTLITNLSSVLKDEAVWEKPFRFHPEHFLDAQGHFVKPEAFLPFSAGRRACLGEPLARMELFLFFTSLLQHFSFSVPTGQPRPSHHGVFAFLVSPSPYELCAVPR
Outline: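 Each well received CYP2D6 with its proluciferin substrate and chemical, sat 10 min, then got NADPH regeneration solution for 1 h at room temperature. Luminescence in RLU served as the activity measure.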

[16] = target: Thyrotropin-releasing hormone receptor (Homo sapiens) (UniProt P34981); assay: qHTS assay to identify small molecule antagonists of the thyrotropin-releasing hormone receptor (TRHR) signaling pathway (AID 1346877; active means well fitted inhibition curve with a large enough effect in the repeat runs, not every such curve was filed as active; further: series mostly up to about 51 µM)
Chain of Thyrotropin-releasing hormone receptor (Homo sapiens) (P34981 whole entry, looked up): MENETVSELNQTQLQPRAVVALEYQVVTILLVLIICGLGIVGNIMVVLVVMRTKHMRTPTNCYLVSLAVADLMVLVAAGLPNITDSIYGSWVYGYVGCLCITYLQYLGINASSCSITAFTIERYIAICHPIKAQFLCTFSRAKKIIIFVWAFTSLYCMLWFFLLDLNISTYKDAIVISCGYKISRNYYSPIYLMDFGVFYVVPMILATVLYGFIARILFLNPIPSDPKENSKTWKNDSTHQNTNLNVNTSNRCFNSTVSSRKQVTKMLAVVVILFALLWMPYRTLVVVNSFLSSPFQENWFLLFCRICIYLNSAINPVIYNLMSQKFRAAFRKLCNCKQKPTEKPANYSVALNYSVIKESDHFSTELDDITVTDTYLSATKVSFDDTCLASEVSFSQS
Outline: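 Following an 18 h incubation at 37 °C and a 2 h calcium dye load, TRHR-HEK293 cells were exposed to compound (5 min, room temperature) and challenged with TRH, 1 nM final.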

[17] = target: Thyrotropin-releasing hormone receptor (Homo sapiens) (UniProt P34981); assay: qHTS assay to identify small molecule agonists of the thyrotropin-releasing hormone receptor (TRHR) signaling pathway (AID 1346891; calls by dose curve;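 further: HEK293 cells expressing TRHR with calcium dye readout; series mostly up to about 58 µM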)
Outline: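 Kinetic fluorescence (3 min, 1 s intervals) reported intracellular calcium after compound transfer onto TRHR-Hek293 cells pre-loaded with dye for 2 h at 37 °C.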

[18] = target: Nuclear receptor subfamily 1 group I member 2 (Homo sapiens) (UniProt O75469); assay: Human pregnane X receptor (PXR) small molecule agonists, qHTS assay (AID 1346982); further: nearly all actives have a fitted effect of over 35% in size; further: potency means the concentration at half of the fitted maximal effect
Outline: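 Compound-induced hPXR transactivation of a CYP3A4 luciferase reporter was scored in HepG2 PXR-Luc cells over 24 hr at 37 C, 5% CO2, by luminescence.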

[19] = target: Acetylcholinesterase (Homo sapiens) (UniProt P22303); assay: Acetylcholinesterase (AChE) small molecule antagonists: enzyme-based qHTS assay (AID 1347397; calls by dose curve; further: nearly all actives have a fitted effect of over 55% in size; further: potency means the concentration at half of the fitted maximal effect); conditions: Potency: AChE enzyme activity inhibition
Outline: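 Enzyme inhibition was scored from DTNB-detected thiocholine formed by recombinant human AChE acting on acetylthiocholine. The 30 min compound preincubation and 10 min substrate reaction were both run at room temperature, with DMSO as vehicle control.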

[20] = Caspase-3/7 induction in HepG2 cells by small molecules, qHTS cell viability counter screen (AID 1346981); further: series mostly up to about 92 µM; nearly all actives have a fitted effect of over 30% in size
Outline: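 Viability determined by CellTiter-Fluor fluorescence in HepG2 wells also used for the luminescent Caspase-Glo 3/7 read. Compounds were present for 16 hr at 37 C, 5% CO2 before reagent addition.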
On the % scale 0 is the no-effect control and ±100 the full control effect.

CC(C)=C[C@@H]1[C@@H](C(=O)OCc2coc(Cc3ccccc3)c2)C1(C)C
inactive: Potency [1] | Potency [2] | Potency [3] | outcome [4] | Potency [5] | Potency [6] | outcome [7] | Potency [8] | outcome [9] | max activation [10] 12.4% | outcome [11] | Potency [12] | Potency [13] | Potency [14] | Potency [15]

Clc1ccc(Cl)cc1
2.17 µM (active) and inactive: Potency [6]
1.93 µM (active) and inactive: Potency [18]
active: Potency [8] 2.17 µM
inactive: Potency [1] | Potency [2] | Potency [3] | outcome [4] | Potency [5] | outcome [16] | Potency [17] | outcome [7] | outcome [9] | max activation [10] -1.7% | outcome [11] | Potency [12] | Potency [19] | Potency [13] | Potency [14] | Potency [15]

Clc1ccccc1Cl
inactive: Potency [1] | Potency [2] | Potency [3] | outcome [4] | Potency [5] | outcome [16] | Potency [17] | Potency [6] | outcome [7] | Potency [8] | outcome [9] | Potency [20] | Potency [18] | max activation [10] -2.27% | outcome [11] | Potency [12] | Potency [13] | Potency [14] | Potency [15]

CCCCN(CCCC)SN(C)C(=O)Oc1cccc2c1OC(C)(C)C2
active: Potency [8] 69.7 µM | Potency [12] 809 nM and 159 nM | Potency [19] 57.3 nM and 894 nM | Potency [13] 36.2 nM and 564 nM | Potency [14] 573 nM and 3.56 µM | Potency [15] 28.7 µM and 35.6 µM
62.1 µM (active) and inactive: Potency [18]
inactive: Potency [1] | Potency [2] | Potency [3] | outcome [4] | Potency [5] | Potency [6] | outcome [7] | outcome [9]

O=c1n(Cl)c(=O)n(Cl)c(=O)n1Cl
inactive: Potency [1] | Potency [2] | Potency [3] | outcome [4] | Potency [5] | outcome [16] | Potency [17] | Potency [6] | outcome [7] | Potency [8] | outcome [9] | max activation [10] 0.0046% | outcome [11] | Potency [12] | Potency [19] | Potency [13] | Potency [14] | Potency [15]

CC(C)C1(C)N=C(c2nc3ccccc3cc2C(=O)O)NC1=O (stereo not drawn)
inactive: Potency [1] | Potency [2] | Potency [3] | outcome [4] | Potency [5] | outcome [16] | Potency [17] | Potency [6] | outcome [7] | Potency [8] | outcome [9] | Potency [20] | Potency [12] | Potency [19] | Potency [13] | Potency [14] | Potency [15]

CCCCCCCCCCCC#N
inactive: Potency [1] | Potency [2] | Potency [3] | outcome [4] | Potency [5] | Potency [6] | outcome [7] | Potency [8] | outcome [9] | Potency [20] | Potency [18] | Potency [12] | Potency [13] | Potency [14] | Potency [15]

CC(C)OC(=O)Nc1cccc(Cl)c1
inactive: Potency [1] | Potency [2] | Potency [3] | outcome [4] | Potency [5] | outcome [16] | Potency [17] | Potency [6] | outcome [7] | Potency [8] | outcome [9] | Potency [12] | Potency [19] | Potency [13] | Potency [14] | Potency [15]

COC(=O)c1ccccc1C(=O)OC
inactive: Potency [1] | Potency [2] | Potency [3] | outcome [4] | Potency [5] | Potency [6] | outcome [7] | Potency [8] | outcome [9] | Potency [20] | Potency [18] | Potency [12] | Potency [13] | Potency [14] | Potency [15]

CCCN(CCC)N=O
inactive: Potency [1] | Potency [2] | Potency [3] | outcome [4] | Potency [5] | outcome [16] | Potency [17] | Potency [6] | outcome [7] | Potency [8] | outcome [9] | Potency [12] | Potency [19] | Potency [13] | Potency [14] | Potency [15]

Cc1cccc([N+](=O)[O-])c1
inactive: Potency [1] | Potency [2] | Potency [3] | outcome [4] | Potency [5] | outcome [16] | Potency [17] | Potency [6] | outcome [7] | Potency [8] | outcome [9] | Potency [20] | Potency [18] | Potency [12] | Potency [19] | Potency [13] | Potency [14] | Potency [15]

Cc1ccc(N)cc1N
inactive: Potency [1] | Potency [2] | Potency [3] | outcome [4] | Potency [5] | outcome [16] | Potency [17] | Potency [6] | outcome [7] | Potency [8] | outcome [9] | Potency [20] | Potency [18] | Potency [12] | Potency [19] | Potency [13] | Potency [14]
active: Potency [15] 30.9 µM and 31.7 µM

Cc1ccc(N)cc1Cl
inactive: Potency [1] | Potency [2] | Potency [3] | outcome [4] | Potency [5] | outcome [16] | Potency [17] | Potency [6] | outcome [7] | Potency [8] | outcome [9] | Potency [20] | Potency [18] | Potency [12] | Potency [19] | Potency [13] | Potency [14]

O=Cc1cccc(Oc2ccccc2)c1
inactive: Potency [1] | Potency [2] | Potency [3] | outcome [4] | Potency [5] | Potency [6] | outcome [7] | Potency [8] | outcome [9] | Potency [20] | Potency [18] | Potency [12] | Potency [19] | Potency [13] | Potency [14] | Potency [15]

CCCCCCCCCl
63.1 µM (active) and inactive: Potency [18]
inactive: Potency [1] | Potency [2] | Potency [3] | outcome [4] | Potency [5] | outcome [16] | Potency [17] | Potency [6] | outcome [7] | Potency [8] | outcome [9] | Potency [20] | Potency [12] | Potency [19] | Potency [13] | Potency [14] | Potency [15]

Clc1cccc(Cl)c1Cl
inactive: Potency [1] | Potency [2] | Potency [3] | outcome [4] | Potency [5] | outcome [16] | Potency [17] | Potency [6] | outcome [7] | Potency [8] | outcome [9] | Potency [12] | Potency [19] | Potency [13] | Potency [14] | Potency [15]
